Source: PubChem BioAssay (NCI)
Where “and” joins values, the source holds several entries; their conditions need not be identical. Equal values may be shown once. Compounds without any hit were thinned out: in the full panel of roughly 83,000, 20% have a hit.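 Cells were grown in 96-well plates and exposed to the test compound at a single concentration for 48 hours; results are reported as percent growth, with values below 10 considered active.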 Calls of active or inactive are those of the source.

Legend:
Experiment in all cases: NCI-60 one-dose screen, 48 h (100 = growth as untreated, 0 = no growth, -100 = all killed)
DU-145 prostate = system: DU-145 prostate
K-562 leukemia = system: K-562 leukemia
MALME-3M melanoma = system: MALME-3M melanoma
MDA-MB-231 breast = system: MDA-MB-231 breast
RXF 393 renal = system: RXF 393 renal
SF-268 CNS = system: SF-268 CNS
SF-295 CNS = conditions: 10 µM unless noted
SF-539 CNS = system: SF-539 CNS
UACC-257 melanoma = system: UACC-257 melanoma
M14 melanoma = system: M14 melanoma
HCT-15 colon = system: HCT-15 colon
HT29 colon = system: HT29 colon
SNB-75 CNS = system: SNB-75 CNS
SNB-19 CNS = system: SNB-19 CNS
U251 CNS = system: U251 CNS
PC-3 prostate = conditions: 10 µM unless noted
SK-MEL-5 melanoma = system: SK-MEL-5 melanoma
UACC-62 melanoma = conditions: 10 µM unless noted
LOX IMVI melanoma = system: LOX IMVI melanoma
SK-MEL-28 melanoma = conditions: 10 µM unless noted

Measured: growth

COc1cc(C2C3=C(CCCC3=O)N(CCO)c3cc4c(cc32)CCC4)cc(OC)c1OC (stereo not given)
inactive: DU-145 prostate; 10 µM unless noted 94.1% | K-562 leukemia; 10 µM unless noted 78.7% | MALME-3M melanoma; 10 µM unless noted 93.1% | MDA-MB-231 breast; 10 µM unless noted 82.1% | RXF 393 renal; 10 µM unless noted 100% | SF-268 CNS; 10 µM unless noted 90.4% | SF-295 CNS 99.9% | SF-539 CNS; 10 µM unless noted 106% | UACC-257 melanoma; 10 µM unless noted 67.2% | M14 melanoma; 10 µM unless noted 98% | HCT-15 colon; 10 µM unless noted 89.2% | HT29 colon; 10 µM unless noted 71.7% | SNB-75 CNS; 10 µM unless noted 99.5% | SNB-19 CNS; 10 µM unless noted 87.3% | U251 CNS; 10 µM unless noted 88.3% | PC-3 prostate 80.7% | SK-MEL-5 melanoma; 10 µM unless noted 87.1% | UACC-62 melanoma 67.7% | LOX IMVI melanoma; 10 µM unless noted 80.4% | SK-MEL-28 melanoma 96.9%

CN1CCN(c2ccc(Cl)cc2)CC1
active: DU-145 prostate; 10 µM unless noted 6.91%
inactive: K-562 leukemia; 10 µM unless noted 70.3% | MALME-3M melanoma; 10 µM unless noted 126% | MDA-MB-231 breast; 10 µM unless noted 105% | RXF 393 renal; 10 µM unless noted 66.9% | SF-268 CNS; 10 µM unless noted 88.5% | SF-295 CNS 57% | SF-539 CNS; 10 µM unless noted 97.2% | UACC-257 melanoma; 10 µM unless noted 84.4% | M14 melanoma; 10 µM unless noted 101% | HCT-15 colon; 10 µM unless noted 20.1% | HT29 colon; 10 µM unless noted 26.4% | SNB-75 CNS; 10 µM unless noted 111% | SNB-19 CNS; 10 µM unless noted 93.9% | U251 CNS; 10 µM unless noted 70.1% | PC-3 prostate 107% | SK-MEL-5 melanoma; 10 µM unless noted 101% | UACC-62 melanoma 86.4% | LOX IMVI melanoma; 10 µM unless noted 70.5% | SK-MEL-28 melanoma 99.1%

C[C@]12CCc3nc(-c4ccc(O)c(O)c4)sc3C1=CC[C@@H]1[C@@H]2CC[C@]2(C)C(=O)CC[C@@H]12
inactive: DU-145 prostate; 10 µM unless noted 75.3% | K-562 leukemia; 10 µM unless noted 56% | MALME-3M melanoma; 10 µM unless noted 62.9% | MDA-MB-231 breast; 10 µM unless noted 56% | RXF 393 renal; 10 µM unless noted 91.2% | SF-268 CNS; 10 µM unless noted 81.5% | SF-295 CNS 104% | SF-539 CNS; 10 µM unless noted 56.4% | UACC-257 melanoma; 10 µM unless noted 91.4% | M14 melanoma; 10 µM unless noted 63.1% | HCT-15 colon; 10 µM unless noted 26% | HT29 colon; 10 µM unless noted 77.7% | SNB-75 CNS; 10 µM unless noted 92.3% | SNB-19 CNS; 10 µM unless noted 75% | U251 CNS; 10 µM unless noted 40.5% | PC-3 prostate 34.3% | SK-MEL-5 melanoma; 10 µM unless noted 78.5% | UACC-62 melanoma 91.5% | LOX IMVI melanoma; 10 µM unless noted 89.1%

CN(C)C(=S)SSC(=S)N(C)C
inactive: DU-145 prostate; 10 µM unless noted 105% and 125% | K-562 leukemia; 10 µM unless noted 105% | MALME-3M melanoma; 10 µM unless noted 65.5% and 90.9% | MDA-MB-231 breast; 10 µM unless noted 112% and 98.5% | RXF 393 renal; 10 µM unless noted 104% and 128% | SF-268 CNS; 10 µM unless noted 102% and 113% | SF-295 CNS 75% and 96.9% | SF-539 CNS; 10 µM unless noted 100% and 112% | UACC-257 melanoma; 10 µM unless noted 77.7% and 103% | M14 melanoma; 10 µM unless noted 93% and 100% | HCT-15 colon; 10 µM unless noted 93.9% and 113% | HT29 colon; 10 µM unless noted 61.1% and 92.2% | SNB-75 CNS; 10 µM unless noted 109% and 104% | SNB-19 CNS; 10 µM unless noted 98.7% and 98.8% | U251 CNS; 10 µM unless noted 81.2% and 75.7% | PC-3 prostate 75.5% and 91.1% | SK-MEL-5 melanoma; 10 µM unless noted 82% | UACC-62 melanoma 97.4% and 96.2% | LOX IMVI melanoma; 10 µM unless noted 104% and 108%

N#Cc1ccc(Cl)cc1
inactive: DU-145 prostate; 10 µM unless noted 117% | K-562 leukemia; 10 µM unless noted 99.4% | MALME-3M melanoma; 10 µM unless noted 115% | MDA-MB-231 breast; 10 µM unless noted 108% | RXF 393 renal; 10 µM unless noted 120% | SF-268 CNS; 10 µM unless noted 108% | SF-295 CNS 113% | SF-539 CNS; 10 µM unless noted 108% | UACC-257 melanoma; 10 µM unless noted 104% | M14 melanoma; 10 µM unless noted 106% | HCT-15 colon; 10 µM unless noted 110% | HT29 colon; 10 µM unless noted 84.4% | SNB-75 CNS; 10 µM unless noted 101% | SNB-19 CNS; 10 µM unless noted 108% | U251 CNS; 10 µM unless noted 105% | PC-3 prostate 129% | SK-MEL-5 melanoma; 10 µM unless noted 106% | UACC-62 melanoma 104% | LOX IMVI melanoma; 10 µM unless noted 106% | SK-MEL-28 melanoma 117%

CC(=O)OCC1OC([S-])C(OC(C)=O)C(OC(C)=O)C1OC(C)=O.[Au+].c1ccc(CN2[CH-]N(Cc3ccccc3)C(c3ccccc3)=C2c2ccccc2)cc1
active: K-562 leukemia; 4.75 µM -15.1% | K-562 leukemia; 10 µM -6.23% | MALME-3M melanoma; 4.75 µM -20.1% | MALME-3M melanoma; 10 µM -49% | MDA-MB-231 breast; 4.75 µM -43.6% | MDA-MB-231 breast; 10 µM -55.7% | RXF 393 renal; 4.75 µM -65.4% | RXF 393 renal; 10 µM -75% | SF-268 CNS; 4.75 µM -6.05% | SF-268 CNS; 10 µM -36% | UACC-257 melanoma; 4.75 µM -17.4% | M14 melanoma; 4.75 µM 8.95% | M14 melanoma; 10 µM -12% | HCT-15 colon; 4.75 µM -57.5% | HCT-15 colon; 10 µM -79.8% | HT29 colon; 4.75 µM 0.406% | SNB-75 CNS; 10 µM 3.87% | SNB-19 CNS; 4.75 µM -49.9% | SNB-19 CNS; 10 µM -80.3% | U251 CNS; 4.75 µM -72.4% | U251 CNS; 10 µM -84% | SK-MEL-5 melanoma; 4.75 µM -50.5% | LOX IMVI melanoma; 4.75 µM -82.1% | LOX IMVI melanoma; 10 µM -86.2%
inactive: DU-145 prostate; 4.75 µM 10.1% | DU-145 prostate; 10 µM 11.3% | SF-539 CNS; 4.75 µM 14.3% | SF-539 CNS; 10 µM 41.8% | UACC-257 melanoma; 10 µM 20.6% | HT29 colon; 10 µM 16.4% | SNB-75 CNS; 4.75 µM 26.1% | SK-MEL-5 melanoma; 10 µM 16.8%
